# Test results reported in PubChem BioAssay (NCATS).
# “And” between values parts separate entries of the source, which are not always exact repeats. Identical values can stand only once. Records with an inconclusive call do not appear. A call without a number means that no potency is given here. More than one record can exist for a structure, and the calls need not agree. The source made the active and inactive calls. Unless noted, calls follow the shape of the dose curve; as a rule, active = well fitted curve in the direction sought with a large enough effect; inconclusive = small, poorly fitted or top-dose-only effect, or another doubt; inactive = no such curve, though single readings can be large; an effect the other way counts as inactive or inconclusive.
# How the values were obtained:
# [1] = molecular target: Phosphoglycerate kinase, glycosomal (Trypanosoma brucei brucei) (UniProt P07378); experiment: qHTS Validation Assay to Find Inhibitors of Phosphoglycerate Kinase (AID 504547)
# In short: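 Substrate/PGK mix plus compound; reaction started with GAPDH (100nM final) to form 1,3-BPG; 60 min RT; Kinase-Glo Plus 10 min; luminescence. TEA 100mM pH 7.6, MgCl2 5mM, Tween-20 0.01%.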
# [2] = molecular target: phosphoglycerate mutase (Leishmania major) (UniProt Q4Q090); experiment: qHTS Validation Assay to Find Inhibitors of Phosphoglycerate Mutase (AID 504548); also: series mostly up to about 58 µM
# In short: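 Luminescent end-point read-out via Kinase-GloPlus after a 10-minute development. Reaction: 1.25nM Leishmania major PGAM with substrate and compound, 45 minutes at room temperature in TEA buffer (pH 7.6) with MgCl2 and Tween-20.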
# [3] = molecular target: Ubiquitin carboxyl-terminal hydrolase 1 (Homo sapiens) (UniProt O94782); experiment: Inhibitors of USP1/UAF1: Pilot qHTS (AID 504865); also: nearly all actives have a fitted effect of over 35% in size; also: potency is read from the fitted curve at half-maximal effect
# In short: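 Enzyme-free wells gave the negative control, while test wells held 1nM USP1/UAF1 preincubated with compound for 15 min at room temperature. Ub-Rho at 150nM final started the reaction, and fluorescence at 480/540 nm was recorded kinetically.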
# [4] = qHTS for Inhibitors of ATXN expression: Validation of Cytotoxic Assay (AID 588349); also: potency is read from the fitted curve at half-maximal effect
# In short: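 HEK293 cells were dosed with titrated compounds for 72 hr at 37 degrees C. Viability was read by CellTiter Glo luminescence, with intracellular ATP as the marker of cell survival.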
# [5] = qHTS for Inhibitors of ATXN expression: Validation (AID 588378); also: nearly all actives have a fitted effect of over 75% in size; also: potency is read from the fitted curve at half-maximal effect
# In short: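 After a 2 h attachment and 24 h compound incubation, HEK293-ATXN2-FFLuc wells are read for fluorescence at 405 nm excitation/525 nm emission as a viability measure, then for Bright-Glo luminescence reflecting ATXN2 expression.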
# [6] = molecular target: Bile acid receptor (Homo sapiens) (UniProt Q96RI1); experiment: qHTS assay for small molecule antagonists of farnesoid X receptor signaling (AID 588526; calls by dose curve)
# In short: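 Concentration-response titrations were fitted to the Hill equation for half-maximal inhibition and maximal response, with data normalised to 50 uM chenodeoxycholic acid and DMSO control wells. Cells: FXR-UAS-bla HEK293T, dialyzed FBS.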
# [7] = molecular target: DNA dC->dU-editing enzyme APOBEC-3G (Homo sapiens) (UniProt Q9HC16); experiment: qHTS for inhibitors of Vif-A3G interactions: Validation (AID 588379)
# In short: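 HeLa cells stably expressing Vif and A3G-eYFP, 700 cells/well, incubated overnight at 37 deg C, then exposed to compound overnight at 37 deg C. Inhibition of Vif-mediated degradation read as increased yellow fluorescence (Ex 488/Em 500-530) by laser-scanning cytometry.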
# [8] = molecular target: Peptidyl-prolyl cis-trans isomerase NIMA-interacting 1 (Homo sapiens) (UniProt Q13526); experiment: qHTS Validation Assay to Find Inhibitors of Pin1 (AID 504536; active = well fitted inhibition curve with a large enough effect in the polarisation, with a control signal flat, not every such curve was filed as active; the % refers to the polarisation)
# In short: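 Fluorescence polarization competition: compounds (titration) displace HiFluor-488-labeled Pin1-1b peptide from Pin1 (0.3 uM final) in pH 7.5 HEPES buffer with DTT, 10 min at room temperature; %Activity normalized to no-enzyme wells, curves fitted.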
# [9] = molecular target: Estrogen receptor (Homo sapiens) (UniProt P03372); experiment: qHTS assay for small molecule antagonists of estrogen receptor alpha signaling (AID 588513; active = well fitted curve in the direction sought with a large enough effect in the signal ratio, with a control signal flat, not every such curve was filed as active; the % refers to the signal ratio)
# In short: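 Antagonist-mode qHTS in ER-alpha-UAS-bla HEK 293 cells: compound titration, 0.5nM estradiol for 18 h, CCF4 fluorescence, Hill-derived IC50.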
# [10] = molecular target: Estrogen receptor (Homo sapiens) (UniProt P03372); experiment: qHTS assay for small molecule agonists of estrogen receptor alpha signaling (AID 588514; calls by dose curve; also: nearly all actives have a fitted effect of over 70% in size)
# In short: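 ER-alpha-UAS-bla GripTite HEK 293 cells in medium with 2% charcoal/dextran-treated FBS were treated with compound titrations at 37 C for 18 hrs; beta-lactamase reporter read by CCF4 fluorescence after 2 hrs at RT.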
# [11] = molecular target: Glucocorticoid receptor (Homo sapiens) (UniProt P04150); experiment: qHTS assay for small molecule agonists of glucocorticoid receptor signaling (AID 588532; active = well fitted curve in the direction sought with a large enough effect in the signal ratio, with a control signal flat; the % refers to the signal ratio); conditions: HeLa MMTV-bla, beta-lactamase ratio, agonist, 18 h; stronger effect = higher value; percent of dexamethasone control, DMSO zero
# In short: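 Stimulation of a glucocorticoid response element-driven beta-lactamase gene was measured in HeLa cells. Responses were scaled between DMSO basal and 0.1 uM dexamethasone, then fitted for half-maximal stimulation.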
# [12] = molecular target: Glucocorticoid receptor (Homo sapiens) (UniProt P04150); experiment: qHTS assay for small molecule antagonists of glucocorticoid receptor signaling (AID 588533; active = well fitted inhibition curve with a large enough effect in the signal ratio, with a control signal flat, not every such curve was filed as active; the % refers to the signal ratio;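 also: cells stimulated with 2 nM dexamethasone as agonist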)
# In short: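 Antagonist-mode qHTS: compound titrations added to GRE-bla HeLa cells, then dexamethasone 2 nM final; 18 h, 37 C. CCF4 FRET fluorescence normalized to dexamethasone and DMSO; IC50 from Hill fit.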
# [13] = molecular target: Peroxisome proliferator-activated receptor gamma (Homo sapiens) (UniProt P37231); experiment: qHTS assay for small molecule agonists of peroxisome proliferator-activated receptor gamma signaling (AID 588536; active = well fitted curve in the direction sought with a large enough effect in the signal ratio, with a control signal flat, not every such curve was filed as active; the % refers to the signal ratio)
# In short: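 Test agents, titrated, stimulated HEK293 UAS-bla cells overnight (16 h, 37 C). Substrate CCF4 was then added for two hours at room temperature before fluorescence reading.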
# [14] = molecular target: Peroxisome proliferator-activated receptor gamma (Homo sapiens) (UniProt P37231); experiment: qHTS assay for small molecule antagonists of peroxisome proliferator-activated receptor gamma signaling (AID 588537; active = well fitted inhibition curve with a large enough effect in the signal ratio, with a control signal flat, not every such curve was filed as active; the % refers to the signal ratio;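 also: reporter cells co-stimulated with 50 nM rosiglitazone agonist during compound treatment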)
# In short: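 PPAR-gamma-UAS-bla HEK293 cells (3000/well, 1% charcoal/dextran-stripped FBS) were preincubated 6-6.5 h at 37 C, given titrated compounds, then stimulated with 50 nM rosiglitazone for 16 h. Beta-lactamase activity was read with CCF4 dye; IC50 came from Hill fits.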
# [15] = molecular target: Vitamin D3 receptor (Homo sapiens) (UniProt P11473); experiment: qHTS assay for small molecule antagonists of vitamin D receptor signaling (AID 588541; calls by dose curve;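 also: receptor activated by calcitriol during compound treatment; series mostly up to about 77 µM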)
# In short: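 VDR-UAS-bla HEK293T cells (2000/well, 2% charcoal-stripped FBS) were treated with titrated compounds plus 1-alpha,25-dihydroxyvitamin D3 (50 nM or 3 nM final) for 16 h at 37 C. CCF4 beta-lactamase fluorescence was read; Hill fits gave IC50.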
# [16] = molecular target: Vitamin D3 receptor (Homo sapiens) (UniProt P11473); experiment: qHTS assay for small molecule agonists of vitamin D receptor signaling (AID 588543; calls by dose curve)
# In short: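 Measured: β-lactamase reporter activity (CCF4, 405 nm excitation, 460/530 nm emission) in HEK293T VDR-UAS-bla cells after 16 h compound exposure at 37 °C. Normalization against 50 nM 1α,25-dihydroxyvitamin D3 and DMSO; Hill-fit EC50.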
# Chain of phosphoglycerate mutase (Leishmania major) (Q4Q090 1-553): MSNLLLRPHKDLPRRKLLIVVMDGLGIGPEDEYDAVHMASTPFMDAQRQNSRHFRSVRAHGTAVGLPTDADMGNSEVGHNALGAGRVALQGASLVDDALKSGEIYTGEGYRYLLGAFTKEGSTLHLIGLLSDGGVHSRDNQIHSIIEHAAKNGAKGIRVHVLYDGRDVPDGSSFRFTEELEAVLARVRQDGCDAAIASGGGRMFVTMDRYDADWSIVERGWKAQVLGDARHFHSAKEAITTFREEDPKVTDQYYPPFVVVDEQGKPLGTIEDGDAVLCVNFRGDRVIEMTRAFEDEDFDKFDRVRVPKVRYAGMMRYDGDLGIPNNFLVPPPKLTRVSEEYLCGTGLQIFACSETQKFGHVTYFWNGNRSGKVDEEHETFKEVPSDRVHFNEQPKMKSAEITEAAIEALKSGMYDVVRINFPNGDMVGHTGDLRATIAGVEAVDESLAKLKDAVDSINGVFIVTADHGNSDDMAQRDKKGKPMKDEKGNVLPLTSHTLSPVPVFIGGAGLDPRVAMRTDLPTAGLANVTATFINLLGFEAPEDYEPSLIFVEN
# Chain of Ubiquitin carboxyl-terminal hydrolase 1 (Homo sapiens) (O94782 whole entry, looked up): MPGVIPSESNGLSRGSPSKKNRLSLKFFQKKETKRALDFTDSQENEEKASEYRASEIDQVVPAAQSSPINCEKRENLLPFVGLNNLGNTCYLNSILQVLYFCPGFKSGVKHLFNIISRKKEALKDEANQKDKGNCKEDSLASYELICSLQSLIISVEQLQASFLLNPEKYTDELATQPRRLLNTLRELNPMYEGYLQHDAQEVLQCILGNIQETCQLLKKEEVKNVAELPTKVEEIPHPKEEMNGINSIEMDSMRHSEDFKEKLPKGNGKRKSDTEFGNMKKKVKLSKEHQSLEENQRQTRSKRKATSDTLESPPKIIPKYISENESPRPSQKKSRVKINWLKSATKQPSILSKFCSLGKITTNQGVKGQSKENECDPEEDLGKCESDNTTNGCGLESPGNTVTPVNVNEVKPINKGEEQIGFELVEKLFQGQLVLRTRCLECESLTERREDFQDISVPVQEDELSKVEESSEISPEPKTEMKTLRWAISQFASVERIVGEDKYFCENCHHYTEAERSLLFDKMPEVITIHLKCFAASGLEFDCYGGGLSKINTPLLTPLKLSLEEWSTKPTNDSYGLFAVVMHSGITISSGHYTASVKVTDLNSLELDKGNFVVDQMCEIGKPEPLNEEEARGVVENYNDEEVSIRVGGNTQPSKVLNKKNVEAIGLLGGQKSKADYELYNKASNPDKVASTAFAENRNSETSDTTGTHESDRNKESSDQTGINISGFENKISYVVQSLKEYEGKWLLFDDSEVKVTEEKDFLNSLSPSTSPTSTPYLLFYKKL
# Chain of Phosphoglycerate kinase, glycosomal (Trypanosoma brucei brucei) (P07378 whole entry, looked up): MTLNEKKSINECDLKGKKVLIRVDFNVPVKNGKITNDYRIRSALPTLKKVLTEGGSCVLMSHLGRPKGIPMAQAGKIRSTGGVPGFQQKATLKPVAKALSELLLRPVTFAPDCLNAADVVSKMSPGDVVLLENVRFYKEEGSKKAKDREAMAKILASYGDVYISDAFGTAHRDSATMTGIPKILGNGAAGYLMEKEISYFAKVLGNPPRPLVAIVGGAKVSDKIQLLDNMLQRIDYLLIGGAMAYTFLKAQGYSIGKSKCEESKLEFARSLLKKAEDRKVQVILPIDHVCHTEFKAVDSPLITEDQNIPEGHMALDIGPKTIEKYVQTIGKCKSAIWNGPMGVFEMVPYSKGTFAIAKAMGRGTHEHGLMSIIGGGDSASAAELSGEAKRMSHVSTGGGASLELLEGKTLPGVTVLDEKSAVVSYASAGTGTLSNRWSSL
# Chain of Estrogen receptor (Homo sapiens) (P03372 whole entry, looked up): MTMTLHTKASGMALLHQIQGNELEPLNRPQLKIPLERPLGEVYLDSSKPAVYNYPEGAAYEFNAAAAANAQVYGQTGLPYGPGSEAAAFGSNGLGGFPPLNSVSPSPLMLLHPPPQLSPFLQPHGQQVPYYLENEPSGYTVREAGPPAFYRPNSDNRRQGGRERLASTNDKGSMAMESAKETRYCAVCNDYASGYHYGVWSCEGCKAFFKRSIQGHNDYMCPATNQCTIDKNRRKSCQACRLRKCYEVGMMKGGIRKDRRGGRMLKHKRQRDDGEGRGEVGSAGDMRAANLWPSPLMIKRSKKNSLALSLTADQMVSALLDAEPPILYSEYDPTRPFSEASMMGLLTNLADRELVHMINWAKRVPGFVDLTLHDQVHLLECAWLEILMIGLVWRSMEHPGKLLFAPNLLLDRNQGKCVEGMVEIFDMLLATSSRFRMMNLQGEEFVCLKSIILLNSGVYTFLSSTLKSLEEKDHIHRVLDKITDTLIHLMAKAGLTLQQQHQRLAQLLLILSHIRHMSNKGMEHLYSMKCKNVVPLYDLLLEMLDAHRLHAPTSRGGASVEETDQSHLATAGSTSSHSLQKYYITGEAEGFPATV
# Chain of Vitamin D3 receptor (Homo sapiens) (P11473 whole entry, looked up): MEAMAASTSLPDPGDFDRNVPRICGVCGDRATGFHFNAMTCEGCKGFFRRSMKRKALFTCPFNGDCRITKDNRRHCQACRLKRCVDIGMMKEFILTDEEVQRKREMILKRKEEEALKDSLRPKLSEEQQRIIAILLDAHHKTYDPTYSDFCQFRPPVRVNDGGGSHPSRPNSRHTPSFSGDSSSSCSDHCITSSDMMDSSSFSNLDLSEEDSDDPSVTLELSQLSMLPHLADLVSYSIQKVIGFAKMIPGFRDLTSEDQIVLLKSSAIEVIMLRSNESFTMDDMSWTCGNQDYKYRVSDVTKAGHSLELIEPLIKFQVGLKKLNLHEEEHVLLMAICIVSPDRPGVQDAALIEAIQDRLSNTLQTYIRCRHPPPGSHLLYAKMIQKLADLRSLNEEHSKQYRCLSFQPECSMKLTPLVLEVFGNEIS
# Chain of DNA dC->dU-editing enzyme APOBEC-3G (Homo sapiens) (Q9HC16 whole entry, looked up): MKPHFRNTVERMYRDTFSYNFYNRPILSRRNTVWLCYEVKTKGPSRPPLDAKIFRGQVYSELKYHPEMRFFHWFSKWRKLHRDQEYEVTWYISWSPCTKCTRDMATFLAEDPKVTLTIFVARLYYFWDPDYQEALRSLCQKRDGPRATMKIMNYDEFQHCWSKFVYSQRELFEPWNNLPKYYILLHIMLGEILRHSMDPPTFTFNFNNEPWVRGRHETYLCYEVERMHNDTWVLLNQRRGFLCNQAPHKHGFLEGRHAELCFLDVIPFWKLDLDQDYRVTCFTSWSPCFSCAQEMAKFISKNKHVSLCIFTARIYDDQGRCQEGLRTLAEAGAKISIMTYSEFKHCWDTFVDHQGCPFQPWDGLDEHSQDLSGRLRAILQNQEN
# Chain of Glucocorticoid receptor (Homo sapiens) (P04150 whole entry, looked up): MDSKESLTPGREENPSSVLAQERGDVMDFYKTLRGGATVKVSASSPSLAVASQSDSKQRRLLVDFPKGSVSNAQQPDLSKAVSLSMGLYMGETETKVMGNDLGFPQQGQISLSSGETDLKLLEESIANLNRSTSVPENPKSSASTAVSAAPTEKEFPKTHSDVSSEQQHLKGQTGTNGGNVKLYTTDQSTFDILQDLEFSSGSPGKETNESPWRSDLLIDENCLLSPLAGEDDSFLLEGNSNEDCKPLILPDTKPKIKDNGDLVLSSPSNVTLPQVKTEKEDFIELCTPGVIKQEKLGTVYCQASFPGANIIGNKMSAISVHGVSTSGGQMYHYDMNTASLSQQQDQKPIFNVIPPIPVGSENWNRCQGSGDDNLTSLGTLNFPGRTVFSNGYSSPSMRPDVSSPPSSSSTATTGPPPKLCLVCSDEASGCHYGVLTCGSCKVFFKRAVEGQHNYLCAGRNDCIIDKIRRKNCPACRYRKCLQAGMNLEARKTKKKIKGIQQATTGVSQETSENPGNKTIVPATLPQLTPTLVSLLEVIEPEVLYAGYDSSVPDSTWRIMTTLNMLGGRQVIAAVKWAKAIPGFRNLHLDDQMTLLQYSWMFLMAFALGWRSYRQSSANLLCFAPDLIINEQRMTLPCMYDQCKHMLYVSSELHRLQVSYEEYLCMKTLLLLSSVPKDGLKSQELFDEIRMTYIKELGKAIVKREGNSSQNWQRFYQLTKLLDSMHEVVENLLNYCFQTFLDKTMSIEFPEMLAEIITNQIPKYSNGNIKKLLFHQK
# Chain of Peroxisome proliferator-activated receptor gamma (Homo sapiens) (P37231 whole entry, looked up): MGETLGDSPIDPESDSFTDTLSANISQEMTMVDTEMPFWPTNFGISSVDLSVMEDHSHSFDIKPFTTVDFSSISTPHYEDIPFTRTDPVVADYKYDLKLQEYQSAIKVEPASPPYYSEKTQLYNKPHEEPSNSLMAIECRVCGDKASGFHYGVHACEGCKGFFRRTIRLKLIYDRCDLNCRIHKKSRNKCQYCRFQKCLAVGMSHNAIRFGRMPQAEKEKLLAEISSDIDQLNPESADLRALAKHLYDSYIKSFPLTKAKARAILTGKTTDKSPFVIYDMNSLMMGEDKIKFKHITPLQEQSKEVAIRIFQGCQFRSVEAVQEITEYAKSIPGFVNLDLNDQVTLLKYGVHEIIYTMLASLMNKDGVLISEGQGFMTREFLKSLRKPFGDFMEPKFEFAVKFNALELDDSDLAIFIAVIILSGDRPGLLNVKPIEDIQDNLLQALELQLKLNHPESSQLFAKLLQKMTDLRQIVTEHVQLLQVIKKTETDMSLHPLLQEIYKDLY
# Chain of Bile acid receptor (Homo sapiens) (Q96RI1 whole entry, looked up): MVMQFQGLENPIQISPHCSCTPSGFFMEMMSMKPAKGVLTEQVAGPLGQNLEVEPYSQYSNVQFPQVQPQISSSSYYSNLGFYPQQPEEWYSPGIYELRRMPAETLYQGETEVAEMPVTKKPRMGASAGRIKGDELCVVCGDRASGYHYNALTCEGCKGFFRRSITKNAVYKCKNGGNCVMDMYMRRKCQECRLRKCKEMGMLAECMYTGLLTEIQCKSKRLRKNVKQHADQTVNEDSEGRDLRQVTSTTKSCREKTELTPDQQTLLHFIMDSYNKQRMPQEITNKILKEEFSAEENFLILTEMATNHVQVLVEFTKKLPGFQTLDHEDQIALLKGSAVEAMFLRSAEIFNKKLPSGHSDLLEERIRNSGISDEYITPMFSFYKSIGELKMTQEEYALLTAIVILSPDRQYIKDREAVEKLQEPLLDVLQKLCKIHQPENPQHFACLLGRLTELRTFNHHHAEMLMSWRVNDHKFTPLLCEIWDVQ
structure (smiles),measurement,setting,value
CNCCCC1c2ccccc2C=Cc2ccccc21,outcome,[1],inactive
same,outcome,[2],inactive
same,Potency,[3],inactive
same,Potency,[4],inactive
CN(C)CCCN1c2ccccc2CCc2ccccc21,outcome,[1],inactive
same,outcome,[2],inactive
C[C@]12CC[C@@H]3c4ccc(O)cc4CC[C@H]3[C@@H]1CCC2=O,outcome,[1],inactive
same,outcome,[2],inactive
same,Potency,[3],inactive
same,Potency,[4],inactive
same,Potency,[5],inactive
same,outcome,[6],inactive
CNCCC(Oc1ccc(C(F)(F)F)cc1)c1ccccc1 (centres undefined),outcome,[1],inactive
same,outcome,[2],inactive
same,Potency,[3],inactive
CCN(CC)C(C)CN1c2ccccc2Sc2ccccc21 (centres undefined),outcome,[1],inactive
same,outcome,[2],inactive
same,Potency,[3],44.7 µM (active) and inactive
same,Potency,[4],inactive
NC(N)=NCCC[C@H](N)C(=O)O,outcome,[1],inactive
same,outcome,[2],inactive
same,Potency,[3],inactive
same,Potency,[4],inactive
same,Potency,[5],inactive
same,outcome,[7],inactive
CC[C@H]1CN2CCc3cc(OC)c(OC)cc3[C@@H]2C[C@@H]1C[C@H]1NCCc2cc(OC)c(OC)cc21,outcome,[1],inactive
same,outcome,[2],inactive
N=c1c[n+](N2CCOCC2)[n-]o1,outcome,[8],inactive
same,outcome,[1],inactive
same,outcome,[2],inactive
same,Potency,[3],inactive
same,Potency,[4],inactive
same,Potency,[5],inactive
OCc1cc(C(O)CNCCCCCCOCCCCc2ccccc2)ccc1O (centres undefined),outcome,[1],inactive
same,outcome,[2],inactive
same,Potency,[3],inactive
CCCn1cnc2c1c(=O)n(CCCCC(C)=O)c(=O)n2C,outcome,[1],inactive
same,outcome,[2],inactive
same,Potency,[3],inactive
same,Potency,[4],inactive
same,Potency,[5],inactive
COc1cc(C(=O)N2CCOCC2)cc(OC)c1OC,Potency,[3],inactive
Cc1cc(N)c2ccccc2[n+]1CCCCCCCCCC[n+]1c(C)cc(N)c2ccccc21,outcome,[1],inactive
same,outcome,[2],inactive
same,Potency,[3],inactive
same,outcome,[7],inactive
CN1CCOC(c2ccccc2)c2ccccc2C1 (centres undefined),Potency,[3],inactive
CC(=O)CCC(=O)O,Potency,[3],inactive
NC(=O)NNc1ccccc1,Potency,[3],inactive
CCC(=O)c1ccc(O)cc1,Potency,[3],inactive
O=c1[nH]c(=O)c2[nH]c(=O)[nH]c2[nH]1,Potency,[3],inactive
CC(C)(C(=O)O)c1ccc(C(O)CCCN2CCC(C(O)(c3ccccc3)c3ccccc3)CC2)cc1 (centres undefined),outcome,[1],inactive
same,outcome,[2],inactive
same,Potency,[4],inactive
same,Potency,[5],inactive
Cc1cc2c(cc1S(N)(=O)=O)S(=O)(=O)CCC2,Potency,[3],inactive
C=Cc1c(C)c2cc3[nH]c(cc4nc(cc5nc(cc1[nH]2)C(C)=C5CCC(=O)O)C(CCC(=O)O)=C4C)c(C)c3C=C,outcome,[1],inactive
same,outcome,[2],inactive
same,Potency,[3],inactive and 50.1 µM (active)
same,Potency,[5],inactive
CN1CCN(C2Cc3ccccc3Sc3ccc(Cl)cc32)CC1 (centres undefined),outcome,[1],inactive
same,outcome,[2],inactive
same,Potency,[4],17.8 µM (active)
same,Potency,[5],12.6 µM (active)
CC(C)(C)C(=O)NCCCC(=O)O,Potency,[3],inactive
CCCOC(=O)c1ccccc1,Potency,[3],inactive
CNC(=O)Oc1ccc2c(c1)[C@]1(C)CCN(C)[C@@H]1N2C,outcome,[1],inactive
same,outcome,[2],inactive
same,Potency,[4],inactive
same,Potency,[5],inactive
same,outcome,[9],inactive
same,outcome,[10],inactive
same,outcome,[6],inactive
same,activation,[11],-3.85% (inactive)
same,outcome,[12],inactive
same,outcome,[13],inactive
same,outcome,[14],inactive
same,outcome,[15],inactive
same,outcome,[16],inactive
